# Test results: article PMC4336329 (PLoS ONE, 2015)
# Out of some 310,000 compounds screened, about 14,000 (4.5%) showed an effect of 50% or more. The effect is printed as a negative number. Shown is part of a subset that was picked to be rich in strong results.
# Biological target: human ether-à-go-go-related gene (hERG) potassium channel (human, UniProt Q12809)
# Test: primary screen, population patch clamp on CHO cells stably expressing hERG; higher = less effect of the substance
# 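Note: peak tail current of the secondary pulse compared with the same well before compound.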
# human ether-à-go-go-related gene (hERG) potassium channel, sequence (Q12809 whole entry, looked up): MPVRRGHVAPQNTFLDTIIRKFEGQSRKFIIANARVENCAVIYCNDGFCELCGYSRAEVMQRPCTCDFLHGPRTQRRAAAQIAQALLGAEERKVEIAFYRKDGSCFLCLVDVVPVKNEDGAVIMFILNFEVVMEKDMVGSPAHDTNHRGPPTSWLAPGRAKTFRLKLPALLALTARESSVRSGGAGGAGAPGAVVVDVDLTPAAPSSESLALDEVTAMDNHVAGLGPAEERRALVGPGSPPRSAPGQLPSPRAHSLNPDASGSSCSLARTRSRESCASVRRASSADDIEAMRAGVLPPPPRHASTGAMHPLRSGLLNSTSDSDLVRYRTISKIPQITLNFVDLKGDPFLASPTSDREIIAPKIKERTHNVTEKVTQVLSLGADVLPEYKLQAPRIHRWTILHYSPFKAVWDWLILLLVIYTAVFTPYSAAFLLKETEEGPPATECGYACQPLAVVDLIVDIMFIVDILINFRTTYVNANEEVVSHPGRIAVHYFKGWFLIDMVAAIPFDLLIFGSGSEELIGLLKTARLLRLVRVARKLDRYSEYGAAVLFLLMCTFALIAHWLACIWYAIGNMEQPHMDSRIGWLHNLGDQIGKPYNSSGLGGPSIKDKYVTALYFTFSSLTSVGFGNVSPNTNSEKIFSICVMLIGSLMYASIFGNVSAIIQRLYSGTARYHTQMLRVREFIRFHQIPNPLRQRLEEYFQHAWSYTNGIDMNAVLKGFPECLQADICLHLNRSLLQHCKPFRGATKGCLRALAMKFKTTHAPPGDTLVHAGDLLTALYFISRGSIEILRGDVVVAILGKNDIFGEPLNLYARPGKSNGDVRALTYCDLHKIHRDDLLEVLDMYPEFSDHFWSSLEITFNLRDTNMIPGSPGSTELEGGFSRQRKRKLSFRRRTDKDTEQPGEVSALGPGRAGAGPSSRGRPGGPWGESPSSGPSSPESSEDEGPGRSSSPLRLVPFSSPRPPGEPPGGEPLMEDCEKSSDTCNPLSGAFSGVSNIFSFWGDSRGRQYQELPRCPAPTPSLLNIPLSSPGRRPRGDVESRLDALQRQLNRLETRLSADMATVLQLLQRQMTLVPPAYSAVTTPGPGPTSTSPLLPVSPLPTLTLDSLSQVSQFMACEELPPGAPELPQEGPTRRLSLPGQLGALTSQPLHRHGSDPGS
row,Structure (SMILES),"hERG current change (%, negative = inhibition) at 10uM [%]"
1,CCN1CCN(Cc2cccc(Oc3ccc(Cl)cc3)c2)CC1,-56.9
2,CCCCNC(=S)N/N=C1\CCCCc2ccccc21,-64.4
3,O=C1CC2(CCN(C(=O)c3ccc(F)cc3)CC2)Oc2ccccc21,-76
4,CCN1CCN(c2ncc(C(=O)Nc3c(F)cc(F)cc3Br)c3ccccc23)CC1,-60
5,Cc1nnc2ccc(-c3ccc(NS(C)(=O)=O)cc3)nn12,-16
6,CC(=O)N1c2ccc(S(=O)(=O)NCCC(=O)Nc3ccc(OC(F)(F)F)cc3)cc2CC1C (stereo not drawn),-13.6
7,Cc1cc(OCCOCCN2CCCC2)ccc1C(C)C,-53.9
8,O=C1N(Cc2cccc(Cl)c2)C[C@@H]2C[C@@H](c3cccn3-c3cccnc3)N3CCC[C@@]123,-35.7
9,COc1ccc2nc3oc(C(=O)NC4CCN(Cc5ccccc5)CC4)cc3cc2c1,-67.1
10,COc1ccc(CN2CCC(N3CC(C)OC(C)C3)CC2)c(OC)c1.O=C(O)C(=O)O (stereo not drawn),-1.98
11,CC(C)(C)c1ccc(NC(=S)NCc2cccs2)cc1,4.35
12,O=C(Nc1cc(S(=O)(=O)N2CCCCC2)ccc1Cl)c1ccc(F)cc1,-8.99
13,CCN(Cc1ccccc1)C(=O)CCc1nc(CN2CCN(C(=O)c3ccc([N+](=O)[O-])cc3)CC2)no1,-64.2
14,COc1ccc(N2CSC3=C(C#N)C(c4ccc(OC)c(OC)c4)CC(=O)N3C2)c(OC)c1 (stereo not drawn),-47.5
15,Cc1c(C(=O)Nc2ccc(-c3nnc4n3CCCCC4)cc2)oc2c1ccc1ccccc12,-13.8
16,O=C(NC1CC(=O)N(c2ccccc2)C1)C(=O)c1c[nH]c2ccccc12 (stereo not drawn),-11.1
17,CCOC(=O)C1CCCc2c1[nH]c1c(C(=O)O)cccc21 (stereo not drawn),13.3
18,CCCC[C@H](CN[C@@H](CNC)[C@H](C)CC)NCCC12CCC(CC1)C2,10.4
19,O=C1N=NC2=C1c1c3ccccc3c(O)n1CC2,3.49
20,COc1ccc(NS(=O)(=O)c2cc(NC(=O)C3CC3)ccc2N2CCCCC2)cc1,9.99
21,O=C1CS/C(=N/N=C/c2ccccc2)N1c1ccc(O)cc1,17.6
22,COc1ccc(OC)c(CNC(=O)Cc2c(C(=O)O)[nH]c3ccccc23)c1,15.3
23,COc1ccc(CNC(=O)c2cccc3c2C(=O)N(CC2CCCO2)C3)cc1 (stereo not drawn),-34.5
24,CCCCn1c(O)c(C(CC)=NCCN2CCCCC2)c(=O)[nH]c1=O,-53.6

row,Structure (SMILES),"hERG current change (%, negative = inhibition) at 10uM [%]"
1,CCOC(=O)N1CCN(CC(=O)Nc2ccc(F)c(F)c2)CC1,-62.4
2,NC(=O)C1CCN(Cc2nc(-c3ccccc3)no2)CC1,-14.1
3,Cc1ccc(NC(=O)Nc2ccccc2)c(Br)c1,-1.55
4,O=C1c2ccccc2C(=O)C12OC2c1ccc(Cl)cc1Cl (stereo not drawn),4.07
5,NC(=O)c1ccc(N=Cc2ccc([N+](=O)[O-])s2)cc1,8.6
6,Cc1nc2n(c(=O)c1CCN1CCC(c3noc4cc(F)ccc34)CC1)CCCC2,-68
7,CCC1=NN(C(=O)Cc2ccc(OC)cc2)C(O)(C(F)(F)F)C1 (stereo not drawn),-6.51
8,CC(c1ccccc1)N1CC(C(=O)O)CC1=O (stereo not drawn),10.7
9,O=C1CC(N2CCC(n3c(=O)[nH]c4ccccc43)CC2)C(=O)N1Cc1ccccc1 (stereo not drawn),-21.4
10,COC(=O)CCCC[C@@H]1SC[C@@H](NC(=O)OC)[C@@H]1NC(=O)OC,5.49
11,CC(=O)c1ccc(N2CCN(C(=O)C3CCCN(S(=O)(=O)c4c(C)[nH]c(=O)[nH]c4=O)C3)CC2)cc1 (stereo not drawn),23.4
12,COc1ccc(N2C(=O)CC(N3CCCCC3)C2=O)cc1 (stereo not drawn),18.6
13,COc1ccc(NC(=O)N(CCN2CCCC2)Cc2cc3cc(OC)c(OC)cc3[nH]c2=O)cc1,-4.32
14,O=C(c1noc2c1CCCC2)N1CCC(CO)(Cc2ccccc2Cl)CC1,-22.9
15,O=C1NC2(CCCCC2)C(=O)N1/N=C/c1ccc(O)cc1O,-16.7
16,CN(C)CCNc1nc2c(c(=O)[nH]c(=O)n2C)n1CC(O)COc1ccc(Cl)cc1 (stereo not drawn),-20
17,CCN(CC(=O)Nc1ccccc1OC)C(=O)C1CCCC1,0.547
18,Cc1nc(N)nc(Nc2ccc(Cl)cc2)c1Br,-7.99
19,Cc1cc(O)c(C=Nc2ccc(N3CCOCC3)cc2)c(C)c1Cl,18.5
20,O=S(=O)(c1ccccc1)N1CCN(c2ccnc3cc(Cl)ccc23)CC1,-84
21,Cc1ccc(N2C(=O)C(CN3CCOCC3)C2c2ccccc2)cc1 (stereo not drawn),-26.5
22,COc1cccc(SCc2noc(C(=O)NCCCN3CCOCC3)c2C(=O)NCCCN2CCOCC2)c1,-4.2
23,CCN1CCN(CCCNC(=O)c2ccc3c(c2)NC(=O)/C(=C\c2cccc(C)c2)S3)CC1,-38.6
24,O=C(NCCCN1CCOCC1)c1sc2cc(F)ccc2c1Cl,-44

row,Structure (SMILES),"hERG current change (%, negative = inhibition) at 10uM [%]"
1,Cc1cc(C)cc(-n2ncc3c2CCCC3NC(=O)c2csnn2)c1 (stereo not drawn),-110
2,O=C1CCCC(=O)C1=C1SCCCS1,-5.96
3,Cc1cc(N)ccc1N=Nc1c(C)n(C)n(-c2ccccc2)c1=O,-5.57
4,Cc1cc(N2CCC(C(=O)NC3CCCCC3)CC2)nc(-c2ccccc2)n1,-49.6
5,COc1ccc(C(=O)COc2ccc3c(C)cc(=O)oc3c2)cc1,11.1
6,COc1ccc(C(=O)NC(=S)NCc2cccnc2)cc1[N+](=O)[O-],-12.3
7,CCOCCCNC(=S)N1C2CCC1CC(NC(=O)NC13CC4CC(CC(C4)C1)C3)C2 (stereo not drawn),-8.16
8,OC1CCCN(CC(O)COC(c2ccccc2)c2ccccc2)C1 (stereo not drawn),-18
9,CCN(CC(=O)NCc1cccs1)C(=O)c1ccc(NS(=O)(=O)c2cccc([N+](=O)[O-])c2)cc1,-19.7
10,CC(C)CCNC(=O)[C@H](CSCc1ccccc1)N1Cc2ccccc2C1=O,-61
11,CC(C)C(=O)Nc1ccc(Cc2ccc(NC(=O)C(C)C)c(O)c2)cc1O,-23
12,CCCCn1c(N)c(N(CC(C)C)C(=O)CCCc2cccs2)c(=O)[nH]c1=O,-9.44
13,COC(=O)c1ccc(NC(=O)C2CCCN2S(=O)(=O)c2ccc(OC)cc2)cc1 (stereo not drawn),-16.8
14,O=C1C=C(O)CC(c2ccco2)C1 (stereo not drawn),9.75
15,COC(=O)c1c(C)oc2ccc(OC(=O)N3CCOCC3)cc12,-8.62
16,CCN(CC)CCCN(Cc1cc2cc3c(cc2[nH]c1=O)OCO3)C(=S)NCc1ccco1,-38.2
17,O=C(N/N=C\c1ccc(COc2ccc([N+](=O)[O-])cc2)o1)c1cccc(Cl)c1,4.17
18,CCN1C(=O)C2(Nc3ccccc3-c3nc4ccccc4n32)c2cc(OC)ccc21 (stereo not drawn),-4.35
19,Cc1cc2nc(-c3ccc(SCC(=O)N4CCN(C(=O)c5ccco5)CC4)nc3)[nH]c2cc1C,2.64
20,COC(=O)C(NC(=O)c1ccc(Cl)cc1)(Nc1nc(C)cs1)C(F)(F)F (stereo not drawn),-8.63
21,CCc1cccc2c(C(=O)C(NCCCOC)c3ccccc3)c[nH]c12 (stereo not drawn),2.05
22,NC(=O)c1cc([N+](=O)[O-])ccc1NCc1ccc(N)cc1,10.5
23,CCOc1ccc(N=C2Sc3nc4ccc(C)cc4cc3CN2CCOC)cc1,41.4
24,CC(C)(CO)Nc1ccc([N+](=O)[O-])cc1[N+](=O)[O-],-8.26

row,Structure (SMILES),"hERG current change (%, negative = inhibition) at 10uM [%]"
1,CC1CCN(S(=O)(=O)c2ccc(NC(=O)CN3CCN(c4ccccc4)CC3)cc2)CC1,-58.2
2,O=c1c2ccccc2nc(SCc2ccncc2)n1CC1CCCO1 (stereo not drawn),-54
3,O=C(CN1CCN(S(=O)(=O)c2ccccc2C(F)(F)F)CC1)NCc1cccs1,-68.1
4,C=CCCN(Cc1ccccc1)S(=O)(=O)c1ccccc1Br,3.42
5,COC(=O)Oc1ccc(/C=C/C(=O)OC(C)C)cc1OC(=O)OC,1.69
6,O=C(C1CCN(S(=O)(=O)N2CCOCC2)CC1)N1CCOCC1,-6.69
7,Cc1cc(C)nc(N2CCC(C(=O)NC3CCCCCC3)CC2)n1,-4.75
8,Cc1ccccc1NC(=O)Nc1ccc2c(c1)CCC2,24.4
9,O=C1CCN(Cc2ccccc2)CCN1[C@H](COc1ccccc1)Cc1ccccc1,-56.4
10,Cc1ccc(CSCC(Nc2ccc(C(=O)O)cc2[N+](=O)[O-])C(=O)O)cc1 (stereo not drawn),6.66
11,O=C(C1COc2ccccc2O1)N1CCN(c2ccccc2O)CC1 (stereo not drawn),-12.5
12,Cc1sc2ncnc(NCCCO)c2c1C,5.08
13,O=S(=O)(/N=C(/NS(=O)(=O)c1ccccc1)c1ccccc1)c1ccccc1,20
14,Cc1cc(C)cc(N(CC(=O)N2CCC(C)CC2)S(C)(=O)=O)c1,-38.6
15,Fc1ccccc1CN1CCN(c2ccc(Cl)cc2)CC1,1.71
16,O=C(NC1CC1)c1cccc(Br)c1,0.381
17,C/C(=N/NC(=O)c1ccc2c(c1)OCO2)c1cccc([N+](=O)[O-])c1,-10.1
18,O=C(CCC1CCN(C(=O)c2ccccc2Cl)CC1)NCc1ccc(F)cc1,-18.9
19,COc1cc(-c2nc(C(=O)NC3CCN(Cc4ccccc4)CC3)cc3c2[nH]c2ccccc23)cc(OC)c1OC,-59.6
20,CCn1cc(C(=O)N(C)Cc2ccc(OC(F)F)cc2)c(=O)c2ccc(C)nc21,-65.1
21,CCN(CC)C(=O)C(C(=O)c1cccc([N+](=O)[O-])c1)n1cc(Cl)ccc1=O (stereo not drawn),24.8
22,Cc1cccc(NS(=O)(=O)c2ccc3c(c2)NC(=O)CO3)c1C,3.88
23,COc1ccc(OC)c(CNCCc2ccc(OC)c(OC)c2)c1.O=C(O)C(=O)O,5.38
24,Cc1nc(Nc2nc(-c3ccccc3)cc(=O)[nH]2)nc2ccccc12,-3.73
